# Laboratory results reported in PubChem BioAssay (EPA / NIEHS).
# Where “and” joins values, the source holds several entries; their conditions need not be identical. Identical values can stand only once. Where a structure was tested more than once in an assay, its records may differ in their call. Calls of active or inactive are those of the source. How the source made its calls: active means hit-call score of the fitted dose curve at least 0.9, where 1 is the maximum; inactive means score below 0.9.
# Test: CCTE_Shafer_MEA_dev_firing_rate_mean: CCTE's Neural Network Formation Assay for Mean Firing Rate, Shafer Lab (AID 2284031);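 on AC50: curve fitted for loss of firing so AC50 reflects decreased mean firing rate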
# Protocol: CCTE_Shafer_MEA_dev assay is conducted using Axion Biosystems 48 well microelectrode array (MEA) plates and Maestro recording system. Each well of the MEA plate contains a grid of 16 microelectrodes embedded in the culture surface. Electrically active cells, such as neurons, can be cultured over the electrodes, and electrical activity in these cells can be recorded extracellularly. The spontaneous firing of neurons is captured from each electrode on a microsecond timescale providing both temporally and spatially precise data. […] The CCTE_Shafer_MEA_dev assay uses primary cultures of rat cortical neurons. Recordings are made on days post-plating 5, 7, 9 and 12. As these cultures mature over time, neural networks develop functional activity and form cohesive networks in which electrical activity can be highly coordinated. CCTE_Shafer_MEA_dev_firing_rate_mean is 1 of 19 assay components of the CCTE_Shafer_MEA_dev assay. It measures the frequency of spikes (action potential firings) as the total number of spikes divided by the length of the recording in a microelectrode array (MEA) using Axion Biosystems Maestro 768 channel amplifier with the AxIS adaptive spike detector. The firing rate is averaged across the active electrodes to report a well-mean value. To collapse across multiple recordings made on days post-plating 5, 7, 9 and 12, the trapezoidal area-under-the-curve of the component is calculated.Data from the assay component CCTE_Shafer_MEA_dev_firing_rate_mean was analyzed into 1 assay endpoint. This assay endpoint, CCTE_Shafer_MEA_dev_firing_rate_mean, was analyzed in the negative analysis fitting direction relative to DMSO as the negative control and baseline of activity. Using a type of functional reporter, gain or loss-of-signal activity can be used to understand electrical activity.
# On the day prior to culture, each well was coated thoroughly with 150 uL of 0.05% polyethyleneimine (PEI, Sigma Cat P3143) in 50 mM HEPES (Sigma Cat H7523) at a pH of 8. The plate was incubated at 37C for one hour. PEI was rinsed out with 500 uL of sterile water three times. Plates were stored at 4C until the day of culture. This culture was plated at a seeding density of 1.5 x 10^5 cells/well on a 48-well MEA plate, prepared as described above. Cells were administered via a 25 uL media/laminin ([…]; Sigma Cat L2020-1MG) drop directly onto the microelectrode array, as adding the cells with the laminin results in better attachment than pre-coating with laminin. After 2 hours, an additional 475 uL of cortical media was added and the cells returned to the incubator. Exposure starts at day 0 of plating and is continued over twelve days of network development until the experiment is terminated. Cells are fed with fresh medium on DIV 5 and 9, following the recordings on those days. The entire volume of media in the well is exchanged and any vehicle or compound treatment is renewed. Complete details are found in OP-NHEERL/ISTD/SBB/TJS/2015-03-r0 (available on request, email shafer.tim@epa.gov). Measurement of the electrical activity is non-invasive, and recordings can be made from the same plate over multiple different days of the culture. In cortical neurons, this allows for the measurement of extracellular action potentials over the period during which networks form in the MEA plate.
SMILES,outcome,AC50
C=CCC1=C(C)C(OC(=O)C2C(C=C(C)C)C2(C)C)CC1=O (stereo not drawn),inactive,–
C=CCC1=C(C)[C@@H](OC(=O)[C@@H]2[C@@H](C=C(C)C)C2(C)C)CC1=O,inactive,–
C=CC1(C)OC(=O)N(c2cc(Cl)cc(Cl)c2)C1=O (stereo not drawn),inactive,–
COP(N)(=O)SC (stereo not drawn),inactive,–
CO/C=C(/C(=O)OC)c1ccccc1Oc1cc(Oc2ccccc2C#N)ncn1,–,925 nM (active) and 1.71 µM (active)
Cc1c(F)c(F)c(COC(=O)C2C(/C=C(\Cl)C(F)(F)F)C2(C)C)c(F)c1F (stereo not drawn),–,598 nM (active)
CN(C)C(=S)SSC(=S)N(C)C,–,7.36 nM (active)
CCCCNC(=O)n1c(NC(=O)OC)nc2ccccc21,inactive,–
COC(=O)N(OC)c1ccccc1COc1ccn(-c2ccc(Cl)cc2)n1,inactive,79.6 nM (active)
CCNc1nc(Cl)nc(NC(C)C)n1,inactive,–
CCOC(=O)CC(SP(=S)(OC)OC)C(=O)OCC (stereo not drawn),inactive,–
CCCCOC(=O)c1ccccc1C(=O)OCCCC,inactive,–
COP(=S)(OC)Oc1nc(Cl)c(Cl)cc1Cl,inactive,–
COc1ccc(C(c2ccc(OC)cc2)C(Cl)(Cl)Cl)cc1,inactive,–
CCCCC(CC)COC(=O)c1ccccc1C(=O)OCC(CC)CCCC (stereo not drawn),inactive,2.98 µM (active) and 3.04 µM (active)
N#Cc1nn(-c2c(Cl)cc(C(F)(F)F)cc2Cl)c(N)c1S(=O)C(F)(F)F (stereo not drawn),inactive,–
CCOc1cc(Oc2ccc(C(F)(F)F)cc2Cl)ccc1[N+](=O)[O-],–,12800 nM (active)
Cc1ccc(-c2c(Cl)nc(C#N)n2S(=O)(=O)N(C)C)cc1,–,18000 nM (active)
CC(C)(C)c1ccc(CSc2cnn(C(C)(C)C)c(=O)c2Cl)cc1,–,4.92 nM (active)
CCCCNC(=O)OCC#CI,–,3.81 µM (active) and 2.25 µM (active)
CNC(=O)ON=CC(C)(C)SC,inactive,–
